# Assay outcomes from PubChem BioAssay.
# TGFb inhibitor: qHTS for Inhibitors of TGF-b. HepG2 CAGA-GFP TGF-b/SMAD3 reporter, GFP fluorescence, 18 h; TGF-beta stimulated, 500 pg/mL final. Potency, µM (top dose mostly 46.1 µM), without a hit: at the highest dose activity, negative = inhibition, most hits filed as inhibitors. 410,000 tested, 1.2% active. AID 588855, 2011; note: % is set by controls: 0 for no effect and ±100 for the full control effect; nearly all actives have a fitted effect of over 65% in size
#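 HEPG2 CAGA-GFP reporter cells (1000/well, DMEM with 1% FBS) received compounds, then recombinant TGF-beta at 500 pg/mL final for 18 hours at 37 degrees C. Per-cell GFP summed per well was normalised to unstimulated and stimulated DMSO controls before curve fitting.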
# HepG2 tox: qHTS for Inhibitors of TGF-b: Cytotox Counterscreen. HepG2 CAGA-GFP viability, ATP luminescence, 18 h. Potency, µM (series often up to 46.1 µM), inactives show top-dose activity change, negative = cytotoxicity, hits mostly cytotoxic. 410,000 tested, 0.76% active
#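 HepG2 CAGA-GFP cells (1000/well, DMEM with 1% FBS) received compound, then TGF-beta at 500 pg/mL final, and were incubated 18 hours at 37 degrees C. Viability was read by CellTiter-Glo luminescence. Media-only wells were set as complete cell-killing and DMSO as no toxicity.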
# HT1080-NT tox: qHTS for induction of synthetic lethality in tumor cells producing 2HG: qHTS for the HT-1080-NT fibrosarcoma cell line; HT-1080-NT fibrosarcoma viability, CellTiter-Glo ATP luminescence, 48 h; Potency, µM (series often up to 46.1 µM), inactives show at the top dose activity, negative = less viability, most hits filed as cytotoxic; 360,000 tested, 1.6% active;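 note: NT is the 2HG producing partner of a matched IDH1 knockdown line; 0% = DMSO-treated cells and -100% = media-only wells without cells; nearly all actives have a fitted effect of over 55% in size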
#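 Read-out is CellTiter-Glo luminescence after 10 minutes at room temperature, following 48 hours' compound treatment of HT-1080-NT cells (750 cells/well, RPMI, 5% FBS, 37 degrees C).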
# ATXN2 expr inh: Primary qHTS for Inhibitors of ATXN expression. HEK-293 ATXN2-luciferase reporter, luminescence, 24 h. 360,000 tested, 0.72% active. AID 1745845, 2022. Potency, µM (top dose mostly 57 µM), for the others: at the highest dose activity change, negative = inhibition, most hits filed as inhibitors; note: % is set by controls: 0 for no effect and ±100 for the full control effect; nearly all actives have a fitted effect of over 55% in size
#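 ATXN2-luciferase reporter cells (luciferase flanked by upstream and downstream ATXN2 gene portions) were treated 24 h at 37 °C with compounds at up to 57 uM. SteadyGlo luminescence gave expression; GF-AFC fluorescence gave viability.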
# ATXN viability: Viability Counterscreen for Primary qHTS for Inhibitors of ATXN expression; 400,000 tested, 0.49% active; S2 cells (HEK-293 line with an ATXN2-luciferase reporter) viability, CellTiter-Fluor protease fluorescence, 24 h; AID 651635, 2014; Potency, µM (titrated, usually from 56.7 µM), usual class: cytotoxic; note: nearly all actives have a fitted effect of over 40% in size
# HT1080 IDH1KD tx: qHTS for induction of synthetic lethality in tumor cells producing 2HG: qHTS for the HT-1080-IDH1KD cell line | HT-1080 IDH1 knockdown viability, ATP luminescence, 48 h | Potency, µM (series often up to 46.1 µM), for inactives: at the top dose activity, negative = toxicity, most hits filed as cytotoxic | 360,000 tested, 2% active;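 note: 0% = DMSO wells and -100% = cell-free medium wells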
#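 Assay cells: HT-1080 with IDH1 knockdown, 750 per well, RPMI/5% FBS. Exposure: 48 h at 37 °C following 2 h pre-incubation. Read: CellTiter-Glo luminescence; fitted concentration-response, curve class assigned.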
# An asterisk follows results filed as active; i = inactive; ? = inconclusive; · = not tested or not shown; [ ] = another dose, or the depositor's remark. Rows were chosen to be rich in hits. Some 3.8% of all compounds tested hit in one or more screens of this group. Calls come from the whole dose curve; as a rule, active = well fitted curve in the direction sought with a large enough effect; inconclusive = small, poorly fitted or top-dose-only effect, or another doubt; inactive = no such curve, though single readings can be large; an effect the other way counts as inactive or inconclusive. Potency is the fitted concentration of half-maximal effect.
SMILES,TGFb inhibitor,HepG2 tox,HT1080-NT tox,ATXN2 expr inh,ATXN viability,HT1080 IDH1KD tx
Cc1ccc(C)c(S(=O)(=O)N2CCN(Cc3ccc(O)c4ncccc34)CC2)c1,?,4.8%,?,8.91µM*,i,?
CS(=O)(=O)N(Cc1ccccc1)c1ccc(C(=O)Nc2ccc(Cl)cc2)cc1,?,-102.9%,·,?,31.6µM*,·
COc1cccc(CN2CCC3(CCC(CNC(=O)c4cc(C)nn4C)O3)CC2)c1OC (stereo not drawn),·,·,·,·,i,·
CCOc1ccc(NC(=O)C(=O)NCCc2csc(-c3ccc(F)cc3)n2)cc1,8.4%,7.7%,·,-7.4%,i,·
COC(=O)c1ccc2nc(-c3ccco3)c(Cc3ccccc3)n2c1,11.2µM*,-34.9%,?,11.8%,i,?
COc1ccccc1C(=O)Nc1ccccc1C(=O)OCc1cc(=O)n2ccsc2n1,2.3%,-7.7%,·,3.4%,i,·
Cc1ccc(C(=O)c2cc(O)c(O)c([N+](=O)[O-])c2)cc1,·,·,·,-13.4%,i,·
c1ccc(COc2cccc(-c3cc4nc(NCCN5CCOCC5)ccn4n3)c2)cc1,1.0%,-28.6%,14.6µM*,0.0%,?,?
O=C(O)c1ccccc1-c1ccccc1C(=O)NNc1ccccc1,-18.1%,-12.9%,-29.8%,0.1%,i,?
CC[C@H](C)C(=O)O[C@H]1CCC=C2C=C[C@H](C)[C@H](CC[C@@H]3C[C@@H](O)CC(=O)O3)[C@H]21,108.1%,-41.4%,4.11µM*,-8.0%,i,7.31µM*
Cc1ccc(-n2nc3c(N4CCC(C(=O)NCc5cccc(F)c5)CC4)nnc(C)c3c2C)cc1,15.8µM*,-95.4%,?,·,?,?
Clc1cccc(Cl)c1/C=N/Nc1c(Cl)cncc1Cl,-6.6%,-1.0%,2.31µM*,-26.5%,i,5.17µM*
O=C(Nc1ccccc1)N(Cc1ccccc1)CC(O)C(F)(F)F (stereo not drawn),-0.6%,13.4%,-1.0%,2.2%,i,1.9%[9.24 µM]
COc1ccc(OC)c(C(=O)N2CCc3c(cnc(C)c3CNS(=O)(=O)N(C)C)C2)c1,·,·,·,·,i,·
COc1ccccc1Cn1c(=S)[nH]c2cc(C(=O)NCCN3CCOCC3)ccc2c1=O,-22.1%,-1.4%,1.0%,0.1%,i,8.2%
Cc1ccc(NC(=O)N2CCC(CN3CCC(C)CC3)CC2)cc1F,21.8%,0.4%,·,13.5%,i,·
O=S(=O)(NCC(c1ccccc1)N1CCNCC1)c1ccc(Cl)cc1 (stereo not drawn),12.6µM*,-101.0%,?,?,?,-16.8%
O=[N+]([O-])c1cc2ccccc2c(O)c1O,12.4%,3.7%,-4.5%,·,i,-0.7%
Cn1c2ccccc2c2ccc3c(c21)C(=O)C=CC3=O,0.0%,-8.8%,12.6%,?,5.97µM*,22.9%
COc1ccc2c(c1)c(C(=O)N/N=C/c1ccc(Br)cc1)c(C)n2C,-28.7%,-13.2%,?,?,?,18.4µM*
Cc1ccc(-c2csc(N3CCC[C@@H]3C(=O)NCCn3c(C(F)(F)F)nc4ccccc43)n2)cc1,?,-3.7%,-10.0%,?,?,?
O=C1NC(=S)S/C1=C\C=C\c1ccc([N+](=O)[O-])o1,2.24µM*,-105.4%,5.8µM*,?,8.91µM*,5.17µM*
CC(C)c1c(C(=O)N(C)CC2CCCN(C)C2)cnn1-c1nccc(-c2cccs2)n1 (stereo not drawn),·,·,·,·,i,·
CCN(CC)c1cc2c(cc1F)c(=O)c(S(=O)(=O)c1cccc(C)c1)cn2C,?,-9.5%,·,·,·,·
CC1(C)Cc2c(sc(NC(=O)COc3ccc(Cl)cc3)c2C#N)C(C)(C)N1,2.0%,-15.0%,?,-14.9%,i,?
SMILES,TGFb inhibitor,HepG2 tox,HT1080-NT tox,ATXN2 expr inh,ATXN viability,HT1080 IDH1KD tx
COc1ccc(NC(=O)COc2ccccc2C(N)=O)cc1S(=O)(=O)N1CCCCC1,-2.7%,3.5%,0.3%,·,?,14.1%
O=C(N/N=C\c1cn[nH]c1-c1ccc(Cl)cc1)c1cccs1,10µM*,-86.7%,-15.1%,·,i,-12.4%
Nc1ccc2c(c1)CN1C(=O)c3ccccc3C1=N2,·,·,·,12.6µM*,?,·
CCN(CC)CCCNC(=O)c1cc2c(-c3ccc(Cl)cc3)nn(C)c2s1,?,-93.3%,20.6µM*,25.1µM*,·,23.1µM*
CCN(CC)c1ccc(/C=N/NC(=O)CCC(=O)NCc2ccccc2)c(O)c1,-34.2%,-8.5%,-28.1%,3.55µM*,i,?
CC(C)Cn1c(/C=N/Nc2nc3ccccc3[nH]2)nc2ccccc21,?,-18.0%,?,4.47µM*,?,?
CCN1CCN(c2nc(-c3ccccn3)nc3ccccc23)CC1,-15.8%,2.7%,8.91µM*,?,i,10µM*
COc1ccc(NC(=O)CN(c2cc(C)cc(C)c2)S(=O)(=O)c2c(C)noc2C)cc1Cl,-59.0%,-43.1%,·,?,?,·
CC(=O)N1N=C(c2ccc(NS(=O)(=O)c3ccccc3)cc2)CC1c1ccco1 (stereo not drawn),?,-24.2%,4.61µM*,?,i,5.17µM*
c1ccc(-c2c[n+]3c(n2-c2ccccc2)SCC3)cc1,-8.4%,19.0%,-3.3%,-17.5%,i,?
C=C(C)Cc1c(C)c(C#N)c2[nH]c3ccccc3n2c1=O,-32.2%,-18.3%,-12.8%,-34.3%,i,16.4µM*
C[C@@]12C[C@@]3(O)O[C@@H](O1)[C@]1(COC(=O)c4ccccc4)[C@@H]3C[C@@]12O[C@@H]1O[C@H](CO)[C@@H](O)[C@H](O)[C@@H]1O,·,·,·,5.0%,·,·
COC(=O)c1ccccc1C(=O)N1CCOc2ccc(CN3CCN(c4ccccn4)CC3)cc2C1,·,·,·,·,i,·
COc1cccc(-c2ccc(O)c(CNCc3cccc4ccccc34)c2)n1,·,·,·,·,i,·
